{"source": "ChEMBL document CHEMBL3988442", "about": "“University of Dundee, Small-Polar-MMV Screening Library” (2021)"}
{"molecular_target": "AMP-activated protein kinase, AMPK (Homo sapiens) (UniProt P54646+O43741+P54619+Q9UGJ0+Q9Y478+Q13131+Q9UGI9)", "assay": "AMP-dependent Kinase enzyme assay. An in vitro enzyme assay that detects ADP turnover that is directly proportional to AMPK activity. This uses naive AMPK that is activated during the assay with MK-8722", "assay_type": "functional", "set-up": "scale not given: direction of the effect not stated beside the values", "settings": "30 µM", "units": {"Percent Effect": "%"}}
{"smiles": "O=C(COc1cccc(Cl)c1)N1CCOCC(O)(CN2CCCC2)C1", "note": "(stereo not given)", "Percent Effect": 6.36}
{"smiles": "CCN(C)S(=O)(=O)N1CCC(C(O)c2ccc(Cl)cc2)CC1", "note": "(stereo not given)", "Percent Effect": 1.46}
{"smiles": "OCCN1CCCC(c2cccc(-c3ccccc3F)n2)C1", "note": "(stereo not given)", "Percent Effect": 20.3}
{"smiles": "CCc1nc(CNc2cc(C)nc(-c3cccnc3)n2)cs1", "Percent Effect": -0.151}
{"smiles": "Cn1cc(CNCCNc2ncc(Cl)cc2Cl)cn1", "Percent Effect": -10.3}
{"smiles": "COc1ccc(N2CCN(Cc3noc(CC(C)C)n3)C(C)C2=O)cc1", "note": "(stereo not given)", "Percent Effect": 0.845}
{"smiles": "O=C(c1coc(-c2ccccc2)n1)N1CCS(=O)(=O)CC1", "Percent Effect": 0.626}
{"smiles": "CN(C)C(=O)CN1CCCC(c2nccnc2-c2cccc(Cl)c2)C1", "note": "(stereo not given)", "Percent Effect": 19.9}
{"smiles": "CC(C)n1cc(CN(Cc2ccsc2)CC2CCCO2)cn1", "note": "(stereo not given)", "Percent Effect": 5.12}
{"smiles": "Cc1nccc(CN2Cc3nccn3CC2c2ccccc2)n1", "note": "(stereo not given)", "Percent Effect": 15}
{"smiles": "CN(C(=O)c1ccncc1)c1nnc(C2CCOC2)s1", "note": "(stereo not given)", "Percent Effect": 12.1}
{"smiles": "CCc1ocnc1C(=O)N1CCC2(CCCN(CC(C)(C)C)C2=O)C1", "note": "(stereo not given)", "Percent Effect": 9.83}
{"smiles": "COCCCC1(CO)CCCN(C(=O)c2cnc3c(c2)CCCC3)C1", "note": "(stereo not given)", "Percent Effect": -2.32}
{"smiles": "Cc1cc(C)n(C2CN(C(=O)c3cn4ccsc4n3)C2)n1", "Percent Effect": -4.27}
{"smiles": "Cc1ccccc1OCCn1cnc2oc(C)c(C(=O)O)c2c1=O", "Percent Effect": 14.5}
{"smiles": "CCOc1cccc(CN(Cc2cnn(C)c2)CC(C)C)c1O", "Percent Effect": -9.84}
{"smiles": "CCc1ccc(CC)c(NCc2cnc(N3CCOCC3)nc2)c1", "Percent Effect": -6.68}
{"smiles": "CC(C)c1noc(C(C)N2CCC(c3nc4ccccc4[nH]3)CC2)n1", "note": "(stereo not given)", "Percent Effect": 0.872}
{"smiles": "COc1ccc(CC2(CO)CCN(c3cc(N)ncn3)CC2)cc1", "Percent Effect": 8.25}
{"smiles": "O=C(NCCn1ccnc1)C1COCC(=O)N1Cc1ccccc1", "note": "(stereo not given)", "Percent Effect": 5.07}
